Screening data from PubChem BioAssay.
In the library only some 4.8% were active in any assay of this set; here they are far more common.
DAX1 inh-1 = DAX1 (NR0B1) inhibitors, primary screen, cell-based, HEK293, Gal4-DAX1, luciferase luminescence; Nuclear receptor subfamily 0 group B member 1 (Homo sapiens), P51843; HEK293 Gal4-DAX1 luciferase reporter; inhibition, % at 6.75 µM; actives 0.99% (n = 340,000);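 active = inhibition above the mean over all tested compounds plus 3 SD, cut at about 4.2% in these data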;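 note: 0% = DAX1-transfected cells with DMSO and 100% = empty-vector control cells with DMSO; inhibition shows as a rise in luminescence from relieved DAX1 repression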
Target sequence (P51843 207-470 limits assumed): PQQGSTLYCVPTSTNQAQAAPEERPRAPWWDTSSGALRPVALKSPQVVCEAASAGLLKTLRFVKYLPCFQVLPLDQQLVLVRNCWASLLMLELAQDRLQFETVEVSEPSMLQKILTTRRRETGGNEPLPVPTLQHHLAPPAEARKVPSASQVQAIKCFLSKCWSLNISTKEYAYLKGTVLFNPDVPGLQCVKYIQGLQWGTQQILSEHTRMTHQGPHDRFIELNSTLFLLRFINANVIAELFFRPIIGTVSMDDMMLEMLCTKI
DAX1 inh-2 = DAX1 (NR0B1) inhibitors on StAR promoter, primary screen, cell-based, luminescence, SF-1 (NR5A1), full-length DAX-1 | HEK293T StAR-luciferase reporter, SF-1/DAX-1 repression relief | inhibition, % at 6.8 µM | actives 1.1% (n = 370,000);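 active = inhibition above the mean over all tested compounds plus 3 SD, cut at about 3.6% in these data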;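 note: 0% = DAX-1 cells with DMSO and 100% = cells lacking DAX-1 with DMSO; higher inhibition means more luminescence from relief of DAX-1 repression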
hgDAF-12 ag = H. glycines DAF-12 receptor agonists, primary screen, cell-based, luminescence, HEK293, GAL4 fusion, UAS-luciferase; Nuclear hormone receptor DAF-12 (Heterodera glycines), GAL4 fusion; HEK293 GAL4-hgDAF12 UAS-luciferase reporter, agonist luminescence; normalized to butyrate control; activation, % at 6.8 µM; actives 1.8% (n = 370,000); AID 687014, 2013;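 active = activation above a cutoff set at the mean of all screened compounds plus 3 SD, cut at about 10% in these data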;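 note: 0% = DMSO wells and 100% = sodium butyrate wells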
ssDAF12 agonist = S. stercoralis DAF-12 nuclear receptor activators, primary screen, cell-based, luminescence, HEK293, GRIP1 co-expression, lit1-tk-luc | Nuclear hormone receptor DAF-12 (Strongyloides stercoralis) | HEK293 ssDAF-12/GRIP1 lit1-tk-luc reporter; % of 3 µM dafachronic acid response | activation, % at 6.8 µM | actives 1% (n = 370,000) | AID 652126, 2013;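 active = activation above the mean over all tested compounds plus 3 SD, cut at about 0.9% in these data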;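 note: 0% = DMSO-only wells and 100% = 3 µM delta7-dafachronic acid wells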
SMARCA2 act = SMARCA2 (BRM) function activators, primary screen, cell-based, luminescence, high throughput; MG213 cells, MMTV-luciferase reporter, dexamethasone, overnight; activation, % at 9.1 µM; actives 1% (n = 370,000); AID 652017, 2013; in the data active = activation above about 7.8%;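 note: 0% = vehicle wells and 100% = reference activator wells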
hcDAF12 agonist = H. contortus DAF-12 nuclear receptor activators, primary screen, cell-based, luminescence, HEK293, lit1-tk-luc reporter; HEK293 hcDAF-12 lit1-tk-luc reporter; 0% DMSO, 100% Δ7-dafachronic acid; activation, % at 6.8 µM; actives 1.4% (n = 370,000);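 active = activation above the mean of all tested compounds plus 3 SD, cut at about 5.5% in these data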;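 note: 100% = response to 3 µM Δ7-dafachronic acid high control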
DAX1 inh confirm = DAX1 (NR0B1) inhibitors relieving SF-1 repression, confirmation, cell-based, luminescence, HEK293T, full-length DAX-1, SF-1 activated StAR promoter. HEK293T StAR-promoter luciferase reporter, SF-1/DAX-1 repression. actives 87% (n = 2,400). shares compounds with DAX1 inh-2. inhibition, % at 6.8 µM;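 active = inhibition above the average of every tested compound plus 3 SD, cut at about 3.8% in these data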;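 note: 0% = DAX-1 cells with DMSO and 100% = no DAX-1 control cells with DMSO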
SF1 mutant ctr = StAR reporter signal changes without DAX1, counter-screen for DAX1 inhibitor project, cell-based, luminescence, AF-2 mutant SF-1, transactivation | shares compounds with DAX1 inh-2 | HEK293 StAR-luciferase, SF-1 AF2 mutant | inhibition, % at 6.8 µM | actives 78% (n = 2,400);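 active = inhibition above the mean of all tested compounds plus 3 SD, cut at about 3% in these data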;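 note: 0% = DAX-1 transfected cells with DMSO and 100% = cells without DAX-1 with DMSO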
SMARCA2 act conf = SMARCA2 (BRM) function activators, confirmation, cell-based, luminescence, triplicate; MG213 cells, MMTV-luciferase with dexamethasone, overnight; MG213 cells expressing E1A, Rb sequestered; DMSO wells 0%, reference activator 100%; shares compounds with SMARCA2 act; AID 652260, 2013; actives 30% (n = 3,500); activation, % at 9.1 µM;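 active = activation above its plate's cutoff, the mean activation of tested wells plus 3 SD, cut at about 7.9% in these data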
GAL4-VP16 Luc = GAL4-VP16 luciferase reporter activation, counter-screen for SMARCA2 (BRM) activator project, cell-based, pG5luc, luminescence, high throughput | shares compounds with SMARCA2 act | HEK293 GAL4-VP16 pG5luc reporter; scaled: DMSO wells 0%, SAHA wells 100% | activation, % at 9.1 µM | actives 41% (n = 3,500);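 active = activation above the solvent-only control well mean plus 3 SD, averaged across control plates, cut at about 5.2% in these data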
LXRb hcDAF ctr = LXR agonists, Gal4 luciferase reporter, confirmation, counter-screen for hcDAF-12 agonist project, cell-based, luminescence, HEK293, H. contortus campaign. shares compounds with hcDAF12 agonist. HEK293 Gal4-LXR tk-luc reporter, 24 h; normalized: DMSO 0%, positive control 100%. activation, % at 6.8 µM. 3,400 tested, under 10 active;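 active = mean percent activation of the reporter above a cutoff set as the average over tested compounds plus their standard deviation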
Target sequence (P55055 whole entry, looked up, the tested form may be a part): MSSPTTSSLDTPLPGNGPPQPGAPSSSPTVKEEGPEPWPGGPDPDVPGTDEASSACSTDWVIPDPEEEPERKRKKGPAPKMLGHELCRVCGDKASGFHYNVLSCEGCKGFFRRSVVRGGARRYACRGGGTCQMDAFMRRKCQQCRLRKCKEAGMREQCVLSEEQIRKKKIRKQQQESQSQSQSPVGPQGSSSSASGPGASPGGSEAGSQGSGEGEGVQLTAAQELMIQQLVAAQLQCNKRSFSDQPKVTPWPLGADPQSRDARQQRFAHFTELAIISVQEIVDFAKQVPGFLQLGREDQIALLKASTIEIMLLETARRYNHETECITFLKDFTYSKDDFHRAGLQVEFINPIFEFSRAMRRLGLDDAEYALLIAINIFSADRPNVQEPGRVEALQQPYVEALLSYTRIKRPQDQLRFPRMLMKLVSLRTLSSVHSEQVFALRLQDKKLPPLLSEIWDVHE
hcDAF12 ag = H. contortus DAF-12 receptor agonists, confirmation, cell-based, luminescence, HEK293, lit1-tk-luc, triplicate | shares compounds with hcDAF12 agonist | HEK293 hcDAF-12 lit1-tk-luc reporter; % of Δ7-dafachronic acid response | activation, % at 6.8 µM | actives 61% (n = 3,400) | AID 743032, 2013;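 active = mean activation across triplicate tests above the threshold derived from the earlier primary screen, cut at about 5.5% in these data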;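 note: 0% = DMSO only wells and 100% = 3 µM Δ7-dafachronic acid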
An asterisk follows results filed as active; . = no result given.

SMILES	DAX1 inh-1	DAX1 inh-2	hgDAF-12 ag	ssDAF12 agonist	SMARCA2 act	hcDAF12 agonist	DAX1 inh confirm	SF1 mutant ctr	LXRb hcDAF ctr	hcDAF12 ag	others
CCC1CCCCN1CCCNC(=O)c1ccc(N2CCOCC2)c(NS(=O)(=O)c2ccc(OC)cc2)c1 (configuration not stated)	-0.9	0.7	0.3	-1.1	0.9	0.1	.	.	.	.
Nc1ccc2c(c1)Cc1cc(Cl)c(Cl)cc1-2	1.1	-0.7	10.4	-0.3	0.2	1.0	.	.	.	.
COc1ccccc1NC(CC(=O)c1ccccc1)C(=O)OCC(=O)c1ccc(F)cc1 (configuration not stated)	0.8	6.2*	18.2*	2.7*	10.0*	17.6*	15.0*	6.6*	2.6	19.0*	SMARCA2 act conf=8.6*;GAL4-VP16 Luc=15.0*
O=C1OCC2=C1C(c1ccc(Cl)cc1)CC(=O)N2c1ccc(F)cc1 (configuration not stated)	-0.9	-0.5	5.8	-1.1	-2.1	-0.1	.	.	.	.
Cc1ccc(C(=O)Nc2nccs2)cc1	2.1	6.6*	12.3*	2.4*	5.3	12.3*	10.0*	6.4*	1.2	13.9*
Cn1ncc(Cl)c1C(=O)Nc1ccc2c(c1)CCC2	1.0	5.8*	10.1	1.3*	3.2	6.8*	5.3*	2.5	0.5	5.7*
Cc1nnc(N2CCOCC2)c2nn(-c3ccccc3)c(C)c12	0.8	-0.6	-1.4	-1.8	-4.2	-1.0	.	.	.	.
O=C(NCCSc1ccccc1)c1ccc(Br)cc1	0.8	4.7*	13.1*	-0.2	1.3	7.4*	15.4*	7.7*	1.7	5.9*
O=C(O)c1ccc(N/N=C/c2cc3cc4c(cc3nc2Cl)OCCO4)cc1	-5.1	7.3*	24.2*	2.9*	8.4*	11.7*	25.3*	9.6*	3.1	20.5*	SMARCA2 act conf=7.7;GAL4-VP16 Luc=11.3*
COc1ccc2oc(=Nc3ccccc3)c(-c3nc4ccccc4[nH]3)cc2c1	1.4	5.0*	21.0*	3.8*	11.1*	22.4*	3.7*	1.7	0.8	8.0*	SMARCA2 act conf=1.9;GAL4-VP16 Luc=9.8*
CCOC(=O)C1CCCN(C(=O)CCc2nnc(-c3ccc(C(C)=O)s3)o2)C1 (configuration not stated)	3.7	5.5*	12.9*	-0.1	2.2	6.8*	5.8*	5.9*	0.8	6.1*
Cc1ccc2nc(N3C(=O)C(O)=C(C(=O)c4ccco4)C3c3cccs3)sc2c1 (configuration not stated)	1.1	5.3*	13.3*	0.8	11.6*	9.1*	5.9*	1.1	0.1	2.7	SMARCA2 act conf=2.0;GAL4-VP16 Luc=10.3*
Clc1ccccc1OCc1nc(-c2ccccn2)no1	0.5	5.7*	11.2*	0.6	11.6*	6.6*	13.8*	6.6*	1.2	7.8*	SMARCA2 act conf=14.6*;GAL4-VP16 Luc=8.7*
COc1ccc(CN2C[C@@]3(O)CC[C@@H](O)[C@@H](OC)[C@@H]3[C@@]2(C)[C@H](O)CC=C(C)C)cc1	.	0.4	-0.8	-1.1	-0.9	-0.3	.	.	.	.
CN(C)c1ccc(C(=O)/C=C/c2ccc(Br)cc2)cc1	3.9	0.8	4.2	-2.0	5.4	2.6	.	.	.	.
COc1ccc(C2OCCNC3C2C(=O)N(Cc2ccc(OC)cc2OC)C3Cc2ccccc2)cc1 (configuration not stated)	.	.	-0.7	-1.6	.	-2.2	.	.	.	.
Brc1csc(/C=N/Nc2nc3ccccc3s2)c1	4.1	5.9*	19.9*	2.4*	0.4	12.8*	15.1*	10.6*	1.7	9.1*
Cc1ccc(C#N)c(SCC(=O)Nc2nccs2)n1	-0.3	6.3*	20.2*	3.0*	13.9*	17.6*	12.0*	6.6*	2.2	22.3*	SMARCA2 act conf=6.0;GAL4-VP16 Luc=4.4
Cc1ccnc(N/N=C/c2ccccc2)n1	1.4	4.6*	12.8*	0.1	1.3	17.2*	11.2*	6.3*	0.5	3.0
CCOc1ccc(N/C=C/C(=O)c2ccccc2)c([N+](=O)[O-])c1	-1.6	7.5*	9.3	0.2	0.3	11.1*	1.3	-2.4	1.0	4.1
COc1ccccc1CNC(=O)C[C@H]1CC[C@H]2[C@@H](COc3ccc(NC(=O)Nc4ccccc4)cc3C(=O)N2C)O1	.	0.6	-1.2	-1.0	-3.8	-1.0	.	.	.	.
Clc1ccc(OCc2nc(-c3ccccn3)no2)c(Br)c1	-1.2	6.7*	6.4	0.4	6.4	6.8*	18.1*	8.1*	1.5	10.2*
COc1ccc(N/C=C/C(=O)c2ccc(OC)c(OC)c2)cc1	1.1	0.1	-0.6	-1.3	-1.2	-1.4	.	.	.	.
O=C(OCC#CCSc1nnc(-c2cccc3ccccc23)o1)c1ccncc1	.	.	1.5	-1.2	.	-3.3	.	.	.	.
CCc1ccc(-c2csc(NC(=O)C3CCCO3)c2C(=O)OC(C)C)cc1 (configuration not stated)	0.7	-0.8	-1.7	-1.2	1.1	-1.0	.	.	.	.
